High-throughput results deposited in PubChem BioAssay by National Center for Advancing Translational Sciences (NCATS).
Hits are enriched below; roughly 3.8% of the tested compounds scored in any of these assays.
HT1080-NT tox: kills 2HG-producing HT-1080-NT fibrosarcoma cells | Potency, µM (series often up to 46.1 µM), without a hit: top-dose activity, negative = less viability, actives largely listed as cytotoxic | AID 686970 | actives 1.6% (n = 360,000) | HT-1080-NT fibrosarcoma viability, CellTiter-Glo ATP luminescence, 48 h;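 further: NT is the 2HG producing partner of a matched IDH1 knockdown line; 0% = DMSO-treated cells and -100% = media-only wells without cells; nearly all actives have a fitted effect of over 55% in size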
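Read-out is CellTiter-Glo luminescence after 10 minutes at room temperature, following 48 hours' compound treatment of HT-1080-NT cells (750 cells/well, RPMI, 5% FBS, 37 degrees C).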
HepG2 tox-1: HepG2 cytotoxicity, counter-screen for TGF-b inhibitors; HepG2 CAGA-GFP viability, ATP luminescence, 18 h; Potency, µM (titrated, usually from 46.1 µM), without a hit: at the highest dose activity change, negative = cytotoxicity, hits mostly cytotoxic; actives 0.76% (n = 410,000); AID 588856
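CellTiter-Glo luminescence gave cytotoxicity after 18 hours at 37 degrees C. The cells were HepG2 CAGA-GFP in 1% FBS DMEM, stimulated with 500 pg/mL TGF-beta after compound addition. %Activity was normalised to no-cell wells (complete cell-killing) and DMSO (no toxicity), and curves were fitted and classified.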
TGFb SMAD3 inh: TGF-b pathway inhibition | Potency, µM (top dose mostly 46.1 µM), for inactives: at the highest dose activity, negative = inhibition, usual class: inhibitors | actives 1.2% (n = 410,000) | HepG2 CAGA-GFP TGF-b/SMAD3 reporter, GFP fluorescence, 18 h; TGF-beta stimulated, 500 pg/mL final | AID 588855; further: on the % scale 0 is the no-effect control and ±100 the full control effect; nearly all actives have a fitted effect of over 65% in size
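Using HEPG2 CAGA-GFP reporter cells at 1000 cells/well, we pinned test compounds, stimulated with recombinant TGF-beta (500 pg/mL final) and measured total well GFP after 18 h.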
ATXN2 expr inh: ATXN2 expression inhibition; HEK-293 ATXN2-luciferase reporter, luminescence, 24 h; Potency, µM (titrated, usually from 57 µM), inactives show top-dose activity change, negative = inhibition, hits mostly inhibitors; actives 0.72% (n = 360,000); AID 1745845; further: on the % scale 0 is the no-effect control and ±100 the full control effect; nearly all actives have a fitted effect of over 55% in size
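ATXN2-luciferase reporter cells (luciferase flanked by upstream and downstream ATXN2 gene portions) were treated 24 h at 37 °C with compounds at up to 57 uM. SteadyGlo luminescence gave expression; GF-AFC fluorescence gave viability.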
HT1080 IDH1KD tx: HT-1080 IDH1 knockdown cell toxicity (counter line) | AID 686971 | actives 2% (n = 360,000) | Potency, µM (top dose mostly 46.1 µM), for inactives: at the top dose activity, negative = toxicity, actives largely listed as cytotoxic | HT-1080 IDH1 knockdown viability, ATP luminescence, 48 h;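 further: 0% = DMSO wells and -100% = cell-free medium wells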
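Viability of IDH1-knockdown HT-1080 fibrosarcoma cells was assessed by CellTiter-Glo after 48 h at 37 °C with titrated compound; concentration-effect curves were classified by fit quality and response size.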
ATXN viability: cell viability loss in ATXN counter-screen | actives 0.49% (n = 400,000) | S2 cells (HEK-293 line with an ATXN2-luciferase reporter) viability, CellTiter-Fluor protease fluorescence, 24 h | Potency, µM (series often up to 56.7 µM), most hits filed as cytotoxic | AID 651635; further: nearly all actives have a fitted effect of over 40% in size
TGFb confirm: confirmation of TGF-b signaling inhibitors in HepG2 reporter cells; HepG2 CAGA-GFP TGF-b reporter, GFP fluorescence, 18 h; cells stimulated with TGF-beta, 500 pg/mL; shares compounds with TGFb SMAD3 inh; actives 63% (n = 1,600); Potency, µM (doses to about 46.1 µM), for inactives: at the top dose activity, negative = inhibition, usual class: inhibitors; AID 720534; further: on the % scale 0 is the no-effect control and ±100 the full control effect; nearly all actives have a fitted effect of over 65% in size
HepG2 tox-2: counter-screen for TGF-b inhibitors: cytotoxicity in HepG2 cells | shares compounds with TGFb SMAD3 inh | HepG2 CAGA-GFP viability, ATP luminescence, 18 h; cells stimulated with TGF-beta, 500 pg/mL | Potency, µM (titrated, usually from 46.1 µM), without a hit: at the highest dose activity, negative = cytotoxicity, hits mostly inhibitors | actives 27% (n = 1,600); further: on the % scale 0 is the no-effect control and ±100 the full control effect; nearly all actives have a fitted effect of over 70% in size
TGFb CCL64 inh: TGF-b inhibition, CCL64 orthogonal assay | shares compounds with TGFb SMAD3 inh | CCL64 CAGA-GFP reporter, TGF-b stimulated, GFP fluorescence, 18 h | Potency, µM (series often up to 46.1 µM), without a hit: at the highest dose activity, negative = inhibition, most hits filed as inhibitors | actives 41% (n = 1,600); further: nearly all actives have a fitted effect of over 65% in size
COP TGFb inh: TGF-b inhibition validated with COP promoter; HepG2 COP-GFP TGF-b reporter, GFP fluorescence, 18 h; cells stimulated by added recombinant TGF-beta; shares compounds with TGFb SMAD3 inh; actives 3% (n = 1,600); Potency, µM (highest dose often 46.1 µM), for inactives: top-dose activity, negative = inhibition, hits mostly inhibitors; AID 720537; further: nearly all actives have a fitted effect of over 70% in size
Numbers without * were called inactive; i = inactive; ? = inconclusive; · = not tested or not shown; [ ] = dose if it differs, or a comment. The call rests on the fitted dose curve; in most records, active means well fitted curve in the direction sought with a large enough effect; inconclusive means small, poorly fitted or top-dose-only effect, or another doubt; inactive means no such curve, though single readings can be large; an effect the other way counts as inactive or inconclusive. Potency means the concentration at half of the fitted maximal effect.

SMILES | HT1080-NT tox | HepG2 tox-1 | TGFb SMAD3 inh | ATXN2 expr inh | HT1080 IDH1KD tx | ATXN viability | TGFb confirm | HepG2 tox-2 | TGFb CCL64 inh | COP TGFb inh
CCCCOC(=O)Nc1ccc(S(=O)(=O)Nc2ccc([N+](=O)[O-])cc2)cc1 | 11% | -9% | 7.9µM* | 13% | -2% | i | ? | -6% | -14% | -9%
COc1ccccc1-c1cc(NC=O)c2ncc(-c3cccc(C(=O)N(C)C)c3)n2c1 | ? | -7% | 7.9µM* | 0% | ? | ? | 5.2µM* | -26% | ? | 10%
Nc1cc2[nH]c(=O)c3ccccc3c2cc1[N+](=O)[O-] | -2% | -10% | 11µM* | -1% | -27% | ? | ? | ? | ? | 71%
CC(=O)Nc1nc(C)c(-c2csc(Nc3cccc([N+](=O)[O-])c3)n2)s1 | ? | -41% | ? | ? | ? | i | -3% | ? | ? | 44%
CCCc1cc(=O)n2c(C(=O)Nc3ccc(OCC)cc3)c(C(=O)Nc3ccc(C)cc3)sc2n1 | · | -20% | 0% | -2% | · | i | · | · | · | ·
CCCCn1nnnc1C(c1cccc2ccccc12)N1CCN(C/C=C/c2ccccc2)CC1 (configuration not stated) | ? | -6% | 11µM* | ? | ? | ? | ? | ? | ? | 56%
Cc1c(C(=O)N2CCN(Cc3ccc4c(c3)OCO4)CC2)sc2ncnc(N3CCN(c4ccccc4F)CC3)c12 | ? | -35% | 5µM* | · | 18µM* | ? | ? | -15% | -9% | 10%
CC(=O)Oc1ccccc1N(C(C)=O)S(=O)(=O)c1ccc2ccccc2c1 | 2% | -10% | -12% | -18% | 3% | i | · | · | · | ·
COc1ccc(/C=C\c2onc(C)c2S(=O)(=O)N2CCC(C(=O)Nc3ccc(Cl)cc3)CC2)cc1 | · | -22% | -17% | · | · | · | · | · | · | ·
Cc1cc(C)c(-c2csc(NC(=O)C3=NN(c4ccccc4)C(=O)CC3)n2)c(C)c1 | -10% | -19% | ? | · | -17% | ? | 6.5µM* | -13% | -1% | -5%
O=C(NCc1ccccc1F)C(=O)NCC(c1ccco1)S(=O)(=O)c1cccs1 (configuration not stated) | · | 4% | 12% | · | · | · | · | · | · | ·
COc1cc(=O)n2c(c1C(=O)NC(C)c1ccco1)CCN(C(=O)c1cccc(C)c1C)CC2 (configuration not stated) | · | · | · | · | · | i | · | · | · | ·
C[C@H](NC(=O)C(=O)Nc1ccccc1C(C)(C)C)C(=O)N[C@@H](CC(=O)O)C(=O)COc1c(F)c(F)cc(F)c1F | · | · | · | 0% | · | · | · | · | · | ·
CC(C)c1ccc(C2c3c(-c4ccccc4O)n[nH]c3C(=O)N2CCc2ccccc2)cc1 (configuration not stated) | · | -30% | -11% | · | · | · | · | · | · | ·
COc1cccc(-c2cc(=O)c3ccccc3o2)c1N | · | · | · | 26% | · | · | · | · | · | ·
CCOC(=O)N1CCC(NC(=O)c2ccc3c(c2)N=C(CC)c2cc(C)ccc2S3)CC1 | ? | -6% | 16µM* | ? | 5.8µM* | i | 12µM* | -19% | ? | 26%
CCCCCCC(=O)N=Nc1c(O)[nH]c2ccc([N+](=O)[O-])cc12 | 5% | 0% | 10% | 8% | 15% | i | · | · | · | ·
O=C(Nc1ccc(F)cc1F)Nc1sccc1-c1nc2ccccc2s1 | ? | 1% | 11µM* | · | 1% | i | ? | -17% | ? | -5%
Cc1ccc(NC(=O)CCSc2nc(-c3ccc4c(c3)OCO4)cc(C(F)(F)F)n2)cc1 | · | -3% | 7% | 4% | · | i | · | · | · | ·
COc1ccc(CNC(=O)C[C@H]2C[C@H](C(=O)N3CCCCC3)[C@@]3(CCc4ccccc4)c4[nH]c5ccc(Cl)cc5c4CCN3C2=O)cc1OC | 3% | -3% | 6.3µM* | -3% | 1% | ? | 8.2µM* | -17% | 6.5µM* | 33%
Cc1ccc(C)c(Cn2c(=O)cc(C(F)(F)F)c3c(C)nn(C)c32)c1 | · | -14% | 4% | 4% | · | i | · | · | · | ·
CCCN1C(=O)c2oc3cc(C)cc(C)c3c(=O)c2C1c1ccc(F)cc1 (configuration not stated) | · | -3% | 4% | 0% | · | i | · | · | · | ·
Cn1cnnc1Sc1ccc(/C=C/C(=O)c2ccc(O)cc2)cc1[N+](=O)[O-] | 18µM* | -3% | ? | · | 18µM* | 7.1µM* | 2.6µM* | 9.2µM* | 23µM* | ?
CC(Oc1ccc(Cl)cc1Cl)C(=O)NC1=NN(c2ccccc2)C(=O)C1 (configuration not stated) | -29% | -28% | 18µM* | 1% | ? | i | ? | ? | ? | 61%
Cc1cccc(CN2CCCC(C(=O)c3ccc4c5c(cccc35)CC4)C2)n1 (configuration not stated) | ? | -60% | 10µM* | -35% | ? | i | ? | ? | ? | 60%
Cc1oc(-c2cccc(NC(=O)c3ccccn3)c2)nc1CNC(=O)c1ccc(C(F)(F)F)cc1 | · | · | · | · | · | i | · | · | · | ·
CCOC(=O)C1CCN(C(=O)c2c(C)oc3c2C(=O)c2ccccc2C3=O)CC1 | -6% | 2.8µM* | 4.5µM* | ? | -15% | ? | 2.1µM* | 5.2µM* | 7.3µM* | 5.8µM*
CCN1CCN(S(=O)(=O)c2ccc(Cl)c(C(=O)N(C)CCOc3ccc(Cl)cc3)c2)CC1 | ? | -9% | 14µM* | -29% | ? | i | 13µM* | ? | ? | 12%
CC(C)=CCNc1ncnc2c1c(C#N)cn2C1OC(CO)C(O)C1O (configuration not stated) | -5% | -26% | 4µM* | -31% | -16% | ? | 0.73µM* | ? | 13% | 22%
